Records with an inconclusive call do not appear. The source made the active and inactive calls. Unless noted, calls follow the shape of the dose curve; as a rule, active = well fitted curve in the direction sought with a large enough effect in the repeat runs; inconclusive = weak or mixed curves; inactive = no such curve, though single readings can be large; an effect the other way counts as inactive or inconclusive.
Key:
[1] = qHTS assay to identify small molecule agonists of the peroxisome proliferator-activated receptor delta (PPARd) signaling pathway - cell viability counter screen (AID 743211); also: nearly all actives have a fitted effect of over 55% in size
Summary of the method: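 In the same wells used for beta-lactamase reporter measurement, cytotoxicity is scored by CellTiter-Glo. HEK293H PPARd-bla cells receive compound for 17 h at 37C following a 5 h settling period.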

[2] = target: Peroxisome proliferator-activated receptor delta (Homo sapiens) (UniProt Q03181); assay: qHTS assay to identify small molecule agonists of the peroxisome proliferator-activated receptor delta (PPARd) signaling pathway (AID 743212; calls by dose curve)
Summary of the method: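 GeneBLAzer PPARd UAS-bla HEK293H cells (beta-lactamase reporter under UAS control), plated and rested 5 h at 37 C, then exposed to compounds in DMSO at 37 C; LiveBLAzer B/G FRET substrate added, 2 h room temperature, fluorescence read.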

[3] = qHTS assay to identify small molecule antagonists of the peroxisome proliferator-activated receptor delta (PPARd) signaling pathway - cell viability counter screen (AID 743213); also: nearly all actives have a fitted effect of over 50% in size
Summary of the method: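 HEK293H cells with the PPARd UAS-bla reporter, co-treated 17 h at 37 C with compounds and L165041 (300 nM final), were lysed with CellTiter-Glo. Luminescence indicated viable cell content.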

[4] = target: Peroxisome proliferator-activated receptor delta (Homo sapiens) (UniProt Q03181); assay: qHTS assay to identify small molecule antagonists of the peroxisome proliferator-activated receptor delta (PPARd) signaling pathway (AID 743215; active = well fitted inhibition curve with a large enough effect in the signal ratio in the repeat runs, not every such curve was filed as active; the % refers to the signal ratio;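 also: cells stimulated with agonist L165041 at 300 nM final during compound exposure; series mostly up to about 62 µM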)
Summary of the method: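 With L165041 present at 300 nM final, compounds were incubated 17 h at 37 C on PPARd UAS-bla HEK293H cells. A FRET-based beta-lactamase substrate was then applied for 2 h at room temperature and fluorescence intensity recorded.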

[5] = target: Bile acid receptor (Homo sapiens) (UniProt Q96RI1); assay: qHTS assay to identify small molecule antagonists of the farnesoid-X-receptor (FXR) signaling pathway (AID 743217; active = well fitted inhibition curve with a large enough effect in the signal ratio in the repeat runs, not every such curve was filed as active; the % refers to the signal ratio)
Summary of the method: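 In this cell-based antagonist screen, inhibition of CDCA-driven (50 uM final) UAS-beta-lactamase expression in HEK 293T cells was measured by FRET fluorescence following 16 h compound exposure at 37 °C.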

[6] = qHTS assay to identify small molecule agonists of the farnesoid-X-receptor (FXR) signaling pathway - cell viability counter screen (AID 743218); also: nearly all actives have a fitted effect of over 45% in size
Summary of the method: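 After 16 h at 37 C with test compounds, FXR-bla HEK 293T cells were given LiveBLAzer B/G substrate for 2 h at RT and then CellTiter-Glo; luminescence was taken after 30 min.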

[7] = target: Bile acid receptor (Homo sapiens) (UniProt Q96RI1); assay: qHTS assay to identify small molecule agonists of the farnesoid-X-receptor (FXR) signaling pathway (AID 743220; active = well fitted activation curve with a large enough effect in the signal ratio in the repeat runs, not every such curve was filed as active; the % refers to the signal ratio)
Summary of the method: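 Beta-lactamase reporter under UAS control in GeneBLAzer FXR HEK 293T cells (5000/well) measured with LiveBLAzer FRET substrate after 2 h at room temperature. Compound exposure lasted 16 h at 37C.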

[8] = qHTS assay to identify small molecule antagonists of the farnesoid-X-receptor (FXR) signaling pathway - cell viability counter screen (AID 743221; active = well fitted cell-killing curve with a large enough effect in the repeat runs, not every such curve was filed as active; also: nearly all actives have a fitted effect of over 50% in size)
Summary of the method: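 Here viability was scored by luminescence after CellTiter-Glo addition to wells already read for beta-lactamase. Prior treatment: compound plus CDCA (50 uM final), 16 h, 37 C, HEK 293T FXR-bla cells.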

[9] = target: Vitamin D3 receptor (Homo sapiens) (UniProt P11473); assay: qHTS assay to identify small molecule agonists of the vitamin D receptor (VDR) signaling pathway (AID 743222; calls by dose curve)
Summary of the method: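 VDR-bla cells were seeded, left 4 h, treated with compounds in DMSO for 16 h, incubated 2 h at RT with B/G FRET substrate, and read for fluorescence.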

[10] = target: Vitamin D3 receptor (Homo sapiens) (UniProt P11473); assay: qHTS assay to identify small molecule antagonists of the vitamin D receptor (VDR) signaling pathway (AID 743223; active = well fitted inhibition curve with a large enough effect in the signal ratio in the repeat runs, not every such curve was filed as active; the % refers to the signal ratio)
Summary of the method: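 Inhibition of agonist-driven VDR signalling is scored in VDR-bla cells: 3 nM final 1alpha,25-dihydroxyvitamin D3 plus compound, 16 h at 37C, then beta-lactamase detection by FRET substrate fluorescence after 2 h.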

Measured: Potency

Sequence of Peroxisome proliferator-activated receptor delta (Homo sapiens) (Q03181 whole entry, looked up): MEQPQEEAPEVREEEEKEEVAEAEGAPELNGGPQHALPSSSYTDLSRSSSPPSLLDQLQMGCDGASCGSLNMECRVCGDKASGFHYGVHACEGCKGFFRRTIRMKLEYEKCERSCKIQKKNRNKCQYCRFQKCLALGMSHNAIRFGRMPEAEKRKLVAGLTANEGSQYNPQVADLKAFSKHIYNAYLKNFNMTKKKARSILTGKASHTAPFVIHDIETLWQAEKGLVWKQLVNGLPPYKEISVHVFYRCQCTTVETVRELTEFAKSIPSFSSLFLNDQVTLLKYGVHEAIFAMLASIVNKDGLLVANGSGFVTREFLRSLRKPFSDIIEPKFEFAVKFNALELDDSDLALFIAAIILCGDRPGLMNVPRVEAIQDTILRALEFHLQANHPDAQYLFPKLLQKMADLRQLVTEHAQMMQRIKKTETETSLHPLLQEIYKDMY
Sequence of Vitamin D3 receptor (Homo sapiens) (P11473 whole entry, looked up): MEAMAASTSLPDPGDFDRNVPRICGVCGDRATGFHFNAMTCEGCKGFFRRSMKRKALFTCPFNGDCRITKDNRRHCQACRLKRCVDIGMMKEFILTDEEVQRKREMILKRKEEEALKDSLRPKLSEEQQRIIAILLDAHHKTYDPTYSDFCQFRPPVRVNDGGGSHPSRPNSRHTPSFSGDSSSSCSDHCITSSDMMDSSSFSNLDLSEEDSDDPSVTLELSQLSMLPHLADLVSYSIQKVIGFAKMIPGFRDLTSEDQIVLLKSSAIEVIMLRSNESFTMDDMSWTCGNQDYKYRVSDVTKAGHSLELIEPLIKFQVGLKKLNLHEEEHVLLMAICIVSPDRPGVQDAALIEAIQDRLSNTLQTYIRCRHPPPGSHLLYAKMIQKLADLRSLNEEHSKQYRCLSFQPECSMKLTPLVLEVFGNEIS
Sequence of Bile acid receptor (Homo sapiens) (Q96RI1 whole entry, looked up): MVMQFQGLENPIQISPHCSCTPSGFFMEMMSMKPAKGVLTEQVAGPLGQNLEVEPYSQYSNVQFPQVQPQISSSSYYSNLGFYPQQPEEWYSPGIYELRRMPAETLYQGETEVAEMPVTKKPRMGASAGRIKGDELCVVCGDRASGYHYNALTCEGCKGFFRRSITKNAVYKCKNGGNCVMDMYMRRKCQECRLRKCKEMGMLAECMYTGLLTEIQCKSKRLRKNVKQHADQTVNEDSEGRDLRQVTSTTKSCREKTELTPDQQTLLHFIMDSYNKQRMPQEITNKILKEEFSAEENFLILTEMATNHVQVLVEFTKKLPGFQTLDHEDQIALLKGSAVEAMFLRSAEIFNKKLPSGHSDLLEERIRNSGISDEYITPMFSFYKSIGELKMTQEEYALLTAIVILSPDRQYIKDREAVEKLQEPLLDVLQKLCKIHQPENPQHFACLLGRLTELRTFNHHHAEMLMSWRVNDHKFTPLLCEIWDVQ

COC(=O)/C=C(/C)N
inactive: all assays above

CN(CC1(C)CCCO1)S(=O)(=O)c1ccc(Cl)c(S(N)(=O)=O)c1 (stereo unspecified)
not listed: [9] | [10]
inactive: all other assays above

O=C(Cl)c1cccc([N+](=O)[O-])c1
not listed: [8]
inactive: all other assays above

CCN(CC)C(=O)N(CC)CC
not listed: [6] | [9]
inactive: all other assays above

CN1CCN(c2c(F)cc3c(=O)c(C(=O)O)cn4c3c2SCC4)CC1
inactive: all assays above

N#Cc1ccc(C(c2ccc(C#N)cc2)n2cncn2)cc1
inactive: all assays above

CCCCCCCCOC(=O)CCCCCCCCC(=O)OCCCCCCCC
not listed: [9]
inactive: all other assays above

CC1(C)S[C@@H]2[C@H](NC(=O)C(C(=O)O)c3ccccc3)C(=O)N2[C@H]1C(=O)O (stereo partly specified)
not listed: [7] | [9]
inactive: all other assays above

COc1nc(C)nc(NC(=O)NS(=O)(=O)c2ccccc2OCCCl)n1
not listed: [10]
inactive: all other assays above

CCC(=O)Nc1ccc(O)cc1
inactive: all assays above

O=c1[nH]cnc2c1ncn2[C@@H]1O[C@H](CO)[C@@H](O)[C@H]1O
not listed: [9]
inactive: all other assays above

C[C@@H]1CN(c2c(F)c(F)c3c(=O)c(C(=O)O)cn(C4CC4)c3c2F)C[C@H](C)N1
not listed: [5] | [9]
inactive: all other assays above

O=C(O)[C@@H](O)[C@H](O)[C@H](O)[C@@H](O)C(=O)O
inactive: [1] | [2] | [3] | [4] | [6] | [8]

CCCc1c2oc(C(=O)O)cc(=O)c2cc2c(=O)cc(C(=O)O)n(CC)c12
not listed: [9]
inactive: all other assays above

CO[C@@]1(NC(=O)CSCC#N)C(=O)N2C(C(=O)O)=C(CSc3nnnn3C)CS[C@@H]21
inactive: [1] | [2] | [3] | [4] | [6]

CCC1(C)NC(=O)NC1=O (stereo unspecified)
inactive: all assays above

COc1cc(N)c(Cl)cc1C(=O)NC1CCN(Cc2ccccc2)CC1
inactive: all assays above

CNCCC(Oc1ccccc1OC)c1ccccc1 (stereo unspecified)
inactive: all assays above

CCOC(=O)C1CC(=O)C(=C(O)C2CC2)C(=O)C1 (stereo unspecified)
not listed: [8]
inactive: all other assays above

NNS(=O)(=O)c1ccc(Oc2ccc(S(=O)(=O)NN)cc2)cc1
inactive: all assays above

COC(=O)C(C)O (stereo unspecified)
not listed: [10]
inactive: all other assays above

Oc1ccccc1C=NCc1ccccc1
not listed: [8]
inactive: all other assays above

N#CSCC(=O)O
not listed: [9] | [10]
inactive: all other assays above

CCCCCCCCCC/C=C/C#N
inactive: all assays above

O=C1CCC(C2CCCCC2)CC1
not listed: [6] | [9]
inactive: all other assays above

CC(=O)N(CC(O)CN(C(C)=O)c1c(I)c(C(=O)NCC(O)CO)c(I)c(C(=O)NCC(O)CO)c1I)c1c(I)c(C(=O)NCC(O)CO)c(I)c(C(=O)NCC(O)CO)c1I (stereo unspecified)
not listed: [8]
inactive: all other assays above

OC[C@H]1O[C@@H](O[C@H]2[C@H](O)[C@@H](O)[C@H](O)O[C@@H]2CO)[C@H](O)[C@@H](O)[C@H]1O
not listed: [9] | [10]
inactive: all other assays above

O=C1Nc2ccc([N+](=O)[O-])cc2C1=O
inactive: [1] | [2] | [3] | [4] | [6]

CN1CCN(N)CC1
not listed: [9] | [10]
inactive: all other assays above

FC(F)(F)C(F)(F)C(F)(F)C(F)(F)C(F)(F)C(F)(F)C(F)(F)C(F)(F)Br
inactive: all assays above

CC(=O)OC1C2(C)CCC(C2)C1(C)C (stereo unspecified)
not listed: [6] | [9] | [10]
inactive: all other assays above

CC1=C(O)C(=O)OC1C (stereo unspecified)
inactive: all assays above

O=[N+]([O-])c1nccn1CO[C@@H](CO)[C@H](O)CO
not listed: [9] | [10]
inactive: all other assays above

CCCCC(CC)COC(=O)COc1cc(Cl)c(Cl)cc1Cl (stereo unspecified)
not listed: [9] | [10]
inactive: all other assays above

CCN(CC)CC1CCCCN1CC(=O)N1c2ccccc2C(=O)Nc2cccnc21 (stereo unspecified)
not listed: [8]
inactive: all other assays above

FC(F)(F)C(Cl)(Cl)Cl
not listed: [10]
inactive: all other assays above

Cc1ccsc1C(=CCCN1CCC[C@@H](C(=O)O)C1)c1sccc1C
inactive: [1] | [2] | [3] | [4] | [6] | [8]

CS(=O)(=O)c1ccc([C@@H](O)[C@@H](CF)NC(=O)C(Cl)Cl)cc1
not listed: [8] | [9] | [10]
inactive: all other assays above

CCCC1CCC(=O)O1 (stereo unspecified)
not listed: [5] | [7]
inactive: all other assays above

ICCc1ccccc1
not listed: [5] | [7] | [9]
inactive: all other assays above

C1CSCCS1
not listed: [5] | [7] | [10]
inactive: all other assays above

CC(C)CC(=O)OCc1ccccc1
not listed: [5] | [7] | [9]
inactive: all other assays above

CCOc1ccc(NS(=O)(=O)c2ccc(N)cc2)nn1
inactive: [1] | [2] | [3] | [4] | [6] | [8]

O=C(O)[C@@H]1CSCN1
not listed: [5] | [7]
inactive: all other assays above

Cc1ccc(C=O)s1
not listed: [5] | [7]
inactive: all other assays above

CC/C=C\CCOC(=O)CCCCC
inactive: [1] | [2] | [3] | [4] | [6] | [8]

NCCCN1CCN(CCCN)CC1
not listed: [5] | [7]
inactive: all other assays above

COC(=O)N[C@H](C(=O)N[C@@H](Cc1ccccc1)[C@@H](O)CN(Cc1ccc(-c2ccccn2)cc1)NC(=O)[C@@H](NC(=O)OC)C(C)(C)C)C(C)(C)C
not listed: [5] | [7] | [9]
inactive: all other assays above

COc1ccccc1OCC(O)COC(N)=O (stereo unspecified)
inactive: [1] | [2] | [3] | [4] | [6] | [8]

CCCNC(C)(C)COC(=O)c1ccccc1
not listed: [5] | [7]
inactive: all other assays above
